Assay outcomes: PubChem BioAssay, several laboratories
pPAFAH inh – inhibitors of human plasma PAF acetylhydrolase (pPAFAH). AID 463082. inhibition, % at 3.39 µM. actives 1.5% (n = 330,000). Q13093. recombinant pPAFAH, FP-rhodamine probe fluorescence polarization;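 active = inhibition above the mean inhibition across the screen plus 3 SD, cut at about 25% in these data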;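 also: inhibitors block binding of the rhodamine activity-based probe so polarization drops; 0% = enzyme with DMSO and 100% = wells lacking pPAFAH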
ATG4B inh – blocks human ATG4B protease cleavage of LC3 substrate; ATG4B cleavage of LC3-PLA2, NBD-HPC fluorescence, 1 h; inhibition, % at 8.33 µM; actives 0.51% (n = 340,000); AID 504462; in the data active = inhibition above about 40%
PAFAH1B3 inh – PAFAH1B3 (human) inhibition; inhibition, % at 3.39 µM; Q15102; actives 0.28% (n = 340,000); recombinant PAFAH1B3, FP-rhodamine probe, fluorescence polarization;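 active = inhibition above the screen-wide average of all tested compounds plus 3 SD, cut at about 25% in these data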;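 also: 0% = enzyme with DMSO only and 100% = wells lacking PAFAH1B3 protein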
DAGLB inhibitor – blocks human DAGLB lipase activity; HEK293T DAGLB membrane lysate, EnzChek fluorogenic substrate; actives 0.059% (n = 340,000); inhibition, % at 5.17 µM; in the data active = inhibition above about 34%;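 also: 0% = enzyme with vehicle and 100% = wells lacking enzyme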
Target sequence (Q8NCG7 whole entry, looked up): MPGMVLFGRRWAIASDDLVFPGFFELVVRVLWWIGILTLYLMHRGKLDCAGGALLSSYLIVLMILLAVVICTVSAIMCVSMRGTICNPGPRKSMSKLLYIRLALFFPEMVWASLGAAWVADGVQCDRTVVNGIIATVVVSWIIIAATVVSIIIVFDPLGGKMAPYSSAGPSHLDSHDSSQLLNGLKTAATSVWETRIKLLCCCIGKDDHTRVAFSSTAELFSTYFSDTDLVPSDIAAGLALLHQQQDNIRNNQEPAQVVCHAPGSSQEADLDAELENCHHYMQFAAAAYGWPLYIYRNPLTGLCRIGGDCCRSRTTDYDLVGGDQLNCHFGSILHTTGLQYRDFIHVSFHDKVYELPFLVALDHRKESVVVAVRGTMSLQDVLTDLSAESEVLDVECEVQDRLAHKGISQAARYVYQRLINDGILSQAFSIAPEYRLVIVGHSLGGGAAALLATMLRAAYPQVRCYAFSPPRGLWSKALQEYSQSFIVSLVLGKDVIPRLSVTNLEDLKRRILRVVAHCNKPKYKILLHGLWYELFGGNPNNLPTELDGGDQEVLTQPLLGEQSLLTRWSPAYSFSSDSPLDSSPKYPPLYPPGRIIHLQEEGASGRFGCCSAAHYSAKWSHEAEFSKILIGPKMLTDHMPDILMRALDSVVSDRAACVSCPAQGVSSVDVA
PAFAH2 FP inh – inhibitors of human PAFAH2 | recombinant PAFAH2, FP-rhodamine activity probe, fluorescence polarization | inhibition, % at 3.39 µM | actives 0.99% (n = 340,000) | Q99487 | AID 492956;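 active = inhibition above the mean over all tested compounds plus 3 SD, cut at about 30% in these data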;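 also: inhibitors block probe labeling of enzyme so polarization drops; 0% = enzyme with DMSO and 100% = wells lacking PAFAH2 protein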
PAFAH1B2 inh – blocks human PAF acetylhydrolase 1b catalytic subunit 2; actives 1.2% (n = 340,000); inhibition, % at 3.39 µM; P68402; AID 492953; recombinant PAFAH1B2, FP-rhodamine activity probe, fluorescence polarization;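 active = inhibition above the mean of all tested compounds plus 3 SD, cut at about 24% in these data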;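 also: 0% = enzyme with DMSO and 100% = wells lacking PAFAH1B2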
PAFAH2 FP conf – PAFAH2 (human) inhibition, confirmed; shares compounds with PAFAH2 FP inh; recombinant PAFAH2, FP-rhodamine activity probe, fluorescence polarization; inhibition, % at 3.39 µM; actives 65% (n = 2,300);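 active = mean inhibition over three repeats above a set limit taken from the earlier primary screen, cut at about 30% in these data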;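 also: inhibitor blocks binding of rhodamine activity probe so polarization falls; 0% = enzyme with DMSO and 100% = wells lacking PAFAH2 protein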
* hit, by the source's call; nt = no result shown. Rows were chosen to be rich in hits. Some 3% of all compounds tested hit in one or more screens of this group.

SMILES	pPAFAH inh	ATG4B inh	PAFAH1B3 inh	DAGLB inhibitor	PAFAH2 FP inh	PAFAH1B2 inh	PAFAH2 FP conf
Cc1cc(C)c(S(=O)(=O)N/N=C/c2ccc3c(c2)OCO3)c(C)c1	nt	-3	11	1	2	1	nt
Cc1cc(C(=O)NCCc2ccccc2)c2cc(F)ccc2n1	0	-13	4	-2	-2	11	nt
CC1CCN(CCCNC(=O)CCNC(=O)Cn2cnc3ccccc3c2=O)CC1	1	6	5	-1	-1	4	nt
CN1C2CCC1CC(NC(=O)c1cccc(C(F)(F)F)c1)C2 (stereo not drawn)	4	-9	18	-1	32*	21	-2
O=[N+]([O-])c1ccc(O)c(/C=N/Nc2ccccc2Cl)c1	16	-6	11	7	74*	3	62*
COc1ccc(/C=C/C(=O)OCC(=O)NC2CCCC(C)C2C)cc1 (stereo not drawn)	9	3	-3	-3	82*	7	79*
COc1ccc(CCn2c(O)c(C=Nc3cccc(F)c3)c(=O)[nH]c2=O)cc1OC	1	-7	nt	nt	nt	nt	nt
CCN(CC)S(=O)(=O)c1cccc(C(=O)N[C@H](C(=O)OCC(=O)Nc2ccccc2)C(C)C)c1	5	-12	-10	-2	51*	5	39*
CCCOc1ccc2c3c(c(=O)oc2c1OCCC)CCCC3	5	23	-7	-19	35*	0	19
COc1ccc(/C=N/NC(=O)c2cc(C(C)(C)C)[nH]n2)cc1COc1ccc(F)cc1F	-2	-19	-1	-7	-30	-11	nt
CCN(c1ccc(NC(=O)COC(=O)/C=C/c2cccs2)cc1)C(C)C	10	-6	3	-2	42*	3	24
COc1ccc(C(=O)CSc2nc(C)cc(C)n2)cc1C	11	-5	6	-6	42*	3	2
Cc1nc2ccc(C(=O)OCc3nnc(-c4ccccc4)o3)cc2nc1C	nt	-1	14	-3	35*	9	18
Cc1noc(C)c1COc1ccc(C(=O)OCc2nnc(-c3ccc(Cl)cc3)o2)cc1	3	-10	-3	-10	66*	1	69*
N=C1C(c2nc(-c3ccc(Cl)cc3)cs2)=C(O)CN1CCCN1CCOCC1	20	-7	5	6	30*	3	30*
CCN(CC)C(=O)COC(=O)c1ccc(C)c(NC(=O)c2ccco2)c1	4	-11	6	2	3	10	nt
Cc1cc(=O)[nH]c(SCC(=O)Nc2nc(-c3ccccc3)cs2)n1	4	1	8	8	8	4	nt
CCN(C(=O)COC(=O)c1cc(-c2ccc(C)o2)nc2ccccc12)C1CCS(=O)(=O)C1 (stereo not drawn)	5	-14	-3	2	45*	-2	0
Nc1c(Cl)cc(Cl)cc1C(=O)OCC(=O)N1CCCC1	4	-3	-1	-1	0	6	nt
Nc1cc(=O)[nH]c(SCc2cccc3ccccc23)n1	2	5	0	2	-4	5	nt
CCCCCCCN1CCN=C1N(C)C	2	3	4	1	-6	10	nt
CCCCNC(=O)COC(=O)c1ccc(C)c(NC(=O)c2ccco2)c1	4	-5	1	1	50*	-2	45*
COC(=O)c1cc(C(=O)c2cc(Br)ccc2O)coc1=N	1	-8	0	1	31*	2	5
N=C1/C(=C/c2ccc(Br)o2)C(=O)N=C2SC(CC(=O)N3CCCC3)=NN12	5	30	0	4	31*	9	12
N#CC1(NC(=O)COC(=O)c2ccc(-c3ccc(O)cc3)cc2)CCCCC1	7	-16	0	-1	76*	-2	72*
COc1ccc(C(=O)Nc2cnn(Cc3c(F)cccc3Cl)c2)cc1OC	1	13	14	-4	-2	-2	nt
O=C(COC(=O)c1cc(Br)ccc1O)Nc1ccc2c(c1)OCO2	5	-5	-1	-6	37*	2	18
